Measured values from PubChem BioAssay.
Calls of active or inactive are those of the source.

Legend:
[1] = binders of probe aFSTL3 on microarray, primary screen, stem cell growth factor project, biochemical, small-molecule microarray, fluorescence 635/667 (AID 1064); details: higher = more signal;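 further: measures binding of the biotinylated anti-FSTL3 antibody to printed compounds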
[2] = binders from COS7 lysate, DM2A8 probe, primary screen, torsin A project, cell lysate, small-molecule microarray, fluorescence 635/667 (AID 1065); details: higher = more signal, COS7 lysate expressing mutant human TOR1A
[3] = binders of probe aFGF2 on microarray, primary screen, stem cell growth factor project, biochemical, small-molecule microarray, fluorescence 635/667 (AID 1067); details: higher = more signal;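 further: measures binding of biotinylated aFGF2 protein to printed compounds on slides; z-score merges feature fluorescence and signal-to-noise across triplicate slides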
[4] = binders of probe aFGF10 on microarray, primary screen, stem cell growth factor project, biochemical, small-molecule microarray, fluorescence 635/667 (AID 1071); details: higher = more signal;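 further: score merges 667 nm spot intensity and signal to noise from triplicate slides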
[5] = target: Neurogenic locus notch homolog protein 2 (Homo sapiens) (UniProt Q04721); experiment: Notch2 binders on small-molecule microarrays, primary screen, biochemical, small-molecule microarray, 635 nm fluorescence, stem cell growth factors (AID 1073); details: Notch2 binding, higher = more signal
[6] = target: Pro-neuregulin-1, membrane-bound isoform (Homo sapiens) (UniProt Q02297); experiment: NRG1 binders on small-molecule microarrays, primary screen, psychiatric disease protein project, biochemical, small-molecule microarray, fluorescence 635/667 (AID 1075); details: NRG1 binding, 635 nm fluorescence, higher = more signal;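 further: score combines 667 nm spot fluorescence with signal to noise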
[7] = system: Neuregulin-1 EGF-like domain; experiment: binders of neuregulin-1 EGF-like domain, primary screen, biochemical, small-molecule microarray, 635 nm fluorescence (AID 1081); details: small-molecule microarray binding, higher = more signal;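 further: binding of the protein to compounds printed on small-molecule microarray slides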
[8] = FRG1 promoter luciferase signal modulators, primary screen, FRG1 inhibition for FSHD, cell-based, C2C12 myotubes, firefly/Renilla luciferase, luminescence (AID 1084); details: higher = more signal, called active from +8 up or from −8 down
[9] = binders of probe aFST on microarray, primary screen, stem cell growth factor project, biochemical, small-molecule microarray, fluorescence 635/667 (AID 1086); details: higher = more signal;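 further: score merges 667 nm fluorescence with signal-to-noise of each printed compound spot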
[10] = binders of probe aHhip on microarray, primary screen, stem cell growth factor project, biochemical, small-molecule microarray, fluorescence 635/667 (AID 1087); details: higher = more signal;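 further: score merges spot fluorescence at 667nm with spot signal to noise ratio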
[11] = system: PRMT1 (protein arginine N-methyltransferase 1); experiment: PRMT1 binders on small-molecule microarrays, primary screen, biochemical, small-molecule microarray, 635 nm fluorescence (AID 1088); details: small-molecule microarray binding, higher = more signal;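 further: binding of Prmt1 protein to compounds spotted on small-molecule microarray slides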
[12] = yeast growth modulation, basal conditions, primary screen, YJM789 clinical isolate, OD600, 24 h (AID 1089);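 further: growth of clinical yeast isolate S. cerevisiae YJM 789 seeded 1000 cells per well; test concentration not given here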; details: S. cerevisiae YJM789 growth, higher = more signal, called active from +8 up or from −8 down
[13] = fission yeast growth modulation, primary screen, strain 972, OD600, 24 h, no modulator (AID 1090);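 further: basal condition with compound alone and no growth modifier present; test concentration not given here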; details: S. pombe 972 growth, higher = more signal, called active from +8 up or from −8 down
[14] = S. cerevisiae growth modulation with rapamycin, primary screen, strain BY4716, OD600, 96 h (AID 1091); details: higher = more signal, called active from +8 up or from −8 down; further: test concentration not given here
[15] = target: Torsin-1A-interacting protein 2 (Homo sapiens) (UniProt Q8NFQ8); experiment: LULL1 binders on small-molecule microarray, primary screen, cell lysate, human LULL1 lysate, 635/667 nm fluorescence (AID 1092); details: hLULL1 lysate binding, 635 nm fluorescence, higher = more signal;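 further: probe is lysate of COS7 cells overexpressing human LULL1; score merges per-feature 667 nm fluorescence with signal-to-noise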
[16] = E. coli growth modulation, two-sided OD650, primary screen, E. coli filamentation project, strain DRC41, 24 h (AID 1093); details: OD650, 24 h, higher = more signal, called active from +8 up or from −8 down;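 further: MC1000 strain lacking acrAB efflux and sulA so SOS filamentation is blocked; test concentration not given here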
[17] = small-molecule microarray binders of probe aLefty2, primary screen, biochemical, biotinylated probe, 635/667 nm fluorescence (AID 1094); details: higher = more signal;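 further: score merges spot fluorescence near 667 nm with spot signal-to-noise ratio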
[18] = system: Noggin (protein binding on small-molecule microarray); experiment: Noggin binders on small-molecule microarray, primary screen, biochemical, 635/667 nm fluorescence (AID 1095); details: 635 nm fluorescence, higher = more signal;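 further: score merges 667 nm feature fluorescence with signal to noise over triplicate slides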
[19] = target: Neurogenic locus notch homolog protein 3 (Homo sapiens) (UniProt Q9UM47); experiment: NOTCH3 binders on small-molecule microarray, primary screen, biochemical, 635/667 nm fluorescence (AID 1096); details: NOTCH3 binding, 635 nm fluorescence, higher = more signal
[20] = small-molecule microarray binders of probe aEGFR, primary screen, biochemical, biotinylated probe, 635/667 nm fluorescence (AID 1097); details: higher = more signal;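 further: probe is a biotinylated anti-EGFR antibody binding compounds printed on slides; score combines fluorescence near 667 nm and signal to noise of each spot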

Sequence of Pro-neuregulin-1, membrane-bound isoform (Homo sapiens) (Q02297 whole entry, looked up, the tested form may be a part, canonical isoform): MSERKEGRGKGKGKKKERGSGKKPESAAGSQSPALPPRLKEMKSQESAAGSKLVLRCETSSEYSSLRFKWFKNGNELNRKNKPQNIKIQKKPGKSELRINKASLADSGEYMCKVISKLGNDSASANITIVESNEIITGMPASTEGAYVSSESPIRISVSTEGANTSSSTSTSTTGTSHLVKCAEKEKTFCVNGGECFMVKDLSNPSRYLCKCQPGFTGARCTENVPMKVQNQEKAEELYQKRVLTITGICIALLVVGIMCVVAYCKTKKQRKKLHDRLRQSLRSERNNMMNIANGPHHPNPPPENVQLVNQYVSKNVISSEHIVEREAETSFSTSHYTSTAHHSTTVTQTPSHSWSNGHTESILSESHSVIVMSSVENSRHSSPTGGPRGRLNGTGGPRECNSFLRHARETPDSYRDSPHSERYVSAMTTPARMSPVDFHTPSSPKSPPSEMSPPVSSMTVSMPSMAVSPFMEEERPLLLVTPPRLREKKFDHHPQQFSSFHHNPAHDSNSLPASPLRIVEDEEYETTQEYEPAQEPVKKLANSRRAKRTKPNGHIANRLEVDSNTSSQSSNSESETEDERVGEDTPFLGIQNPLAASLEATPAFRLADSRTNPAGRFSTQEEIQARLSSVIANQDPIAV
Sequence of Neurogenic locus notch homolog protein 2 (Homo sapiens) (Q04721 whole entry, looked up, canonical isoform): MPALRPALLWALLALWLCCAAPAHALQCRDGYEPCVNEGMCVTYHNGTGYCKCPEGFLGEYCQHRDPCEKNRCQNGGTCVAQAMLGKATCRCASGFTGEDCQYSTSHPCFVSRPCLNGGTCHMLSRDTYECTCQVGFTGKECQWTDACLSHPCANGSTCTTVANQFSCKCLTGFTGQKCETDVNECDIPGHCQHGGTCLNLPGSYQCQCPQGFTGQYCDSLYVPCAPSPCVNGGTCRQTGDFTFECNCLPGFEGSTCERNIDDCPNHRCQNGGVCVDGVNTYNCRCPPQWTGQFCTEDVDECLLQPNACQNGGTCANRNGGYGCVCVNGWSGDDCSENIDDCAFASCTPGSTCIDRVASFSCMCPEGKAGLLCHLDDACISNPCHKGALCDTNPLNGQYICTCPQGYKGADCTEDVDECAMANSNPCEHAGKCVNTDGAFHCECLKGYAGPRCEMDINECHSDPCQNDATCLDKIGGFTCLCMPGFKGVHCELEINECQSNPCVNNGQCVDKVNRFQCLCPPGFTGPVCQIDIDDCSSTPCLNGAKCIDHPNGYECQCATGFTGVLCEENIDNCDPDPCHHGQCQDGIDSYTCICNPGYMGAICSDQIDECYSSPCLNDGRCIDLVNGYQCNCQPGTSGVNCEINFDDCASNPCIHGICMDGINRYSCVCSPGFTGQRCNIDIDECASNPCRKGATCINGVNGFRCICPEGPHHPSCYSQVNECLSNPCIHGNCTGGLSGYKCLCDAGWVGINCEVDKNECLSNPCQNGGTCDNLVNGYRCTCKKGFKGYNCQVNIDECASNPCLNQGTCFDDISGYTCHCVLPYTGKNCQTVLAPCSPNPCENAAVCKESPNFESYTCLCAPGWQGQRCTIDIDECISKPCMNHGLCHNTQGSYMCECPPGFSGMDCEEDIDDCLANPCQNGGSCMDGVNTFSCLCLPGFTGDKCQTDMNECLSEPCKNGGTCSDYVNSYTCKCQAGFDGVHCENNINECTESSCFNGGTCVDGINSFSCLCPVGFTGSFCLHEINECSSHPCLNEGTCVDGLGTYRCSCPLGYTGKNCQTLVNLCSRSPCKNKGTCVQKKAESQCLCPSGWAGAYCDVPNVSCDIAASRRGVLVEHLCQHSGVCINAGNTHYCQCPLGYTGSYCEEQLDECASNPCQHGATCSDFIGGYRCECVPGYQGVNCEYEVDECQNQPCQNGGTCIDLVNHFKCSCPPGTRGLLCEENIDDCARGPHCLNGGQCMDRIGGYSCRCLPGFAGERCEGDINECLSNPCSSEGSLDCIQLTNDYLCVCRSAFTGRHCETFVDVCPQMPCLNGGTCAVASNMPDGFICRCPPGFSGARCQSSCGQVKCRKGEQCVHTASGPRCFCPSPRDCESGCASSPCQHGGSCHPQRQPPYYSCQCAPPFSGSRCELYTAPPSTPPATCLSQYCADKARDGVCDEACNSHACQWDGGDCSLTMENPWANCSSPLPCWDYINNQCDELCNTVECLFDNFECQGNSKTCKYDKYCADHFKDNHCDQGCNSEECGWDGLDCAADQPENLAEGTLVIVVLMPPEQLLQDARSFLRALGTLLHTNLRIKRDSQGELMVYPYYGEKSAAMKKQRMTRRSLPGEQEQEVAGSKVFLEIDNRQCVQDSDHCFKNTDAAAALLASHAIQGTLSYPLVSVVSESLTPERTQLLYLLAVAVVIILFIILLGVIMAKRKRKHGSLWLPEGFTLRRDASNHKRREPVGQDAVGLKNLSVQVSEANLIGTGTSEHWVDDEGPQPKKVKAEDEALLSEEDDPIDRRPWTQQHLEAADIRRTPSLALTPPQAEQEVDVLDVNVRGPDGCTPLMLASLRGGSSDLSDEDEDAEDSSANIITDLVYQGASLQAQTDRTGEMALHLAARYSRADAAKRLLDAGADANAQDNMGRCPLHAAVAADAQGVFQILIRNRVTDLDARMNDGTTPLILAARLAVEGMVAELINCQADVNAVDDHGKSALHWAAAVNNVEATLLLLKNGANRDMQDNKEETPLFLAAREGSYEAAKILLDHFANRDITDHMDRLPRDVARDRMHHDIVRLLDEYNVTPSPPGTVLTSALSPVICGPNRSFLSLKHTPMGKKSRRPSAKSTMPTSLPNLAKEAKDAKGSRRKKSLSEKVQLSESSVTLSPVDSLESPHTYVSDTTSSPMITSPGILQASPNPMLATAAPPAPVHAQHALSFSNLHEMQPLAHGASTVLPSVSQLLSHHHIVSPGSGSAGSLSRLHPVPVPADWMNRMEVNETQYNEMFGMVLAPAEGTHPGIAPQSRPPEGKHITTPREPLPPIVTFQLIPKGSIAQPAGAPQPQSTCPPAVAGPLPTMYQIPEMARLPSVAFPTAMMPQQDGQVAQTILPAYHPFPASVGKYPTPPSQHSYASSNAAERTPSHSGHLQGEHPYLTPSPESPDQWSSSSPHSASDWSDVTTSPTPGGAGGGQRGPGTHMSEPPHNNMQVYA
Sequence of Torsin-1A-interacting protein 2 (Homo sapiens) (Q8NFQ8 whole entry, looked up): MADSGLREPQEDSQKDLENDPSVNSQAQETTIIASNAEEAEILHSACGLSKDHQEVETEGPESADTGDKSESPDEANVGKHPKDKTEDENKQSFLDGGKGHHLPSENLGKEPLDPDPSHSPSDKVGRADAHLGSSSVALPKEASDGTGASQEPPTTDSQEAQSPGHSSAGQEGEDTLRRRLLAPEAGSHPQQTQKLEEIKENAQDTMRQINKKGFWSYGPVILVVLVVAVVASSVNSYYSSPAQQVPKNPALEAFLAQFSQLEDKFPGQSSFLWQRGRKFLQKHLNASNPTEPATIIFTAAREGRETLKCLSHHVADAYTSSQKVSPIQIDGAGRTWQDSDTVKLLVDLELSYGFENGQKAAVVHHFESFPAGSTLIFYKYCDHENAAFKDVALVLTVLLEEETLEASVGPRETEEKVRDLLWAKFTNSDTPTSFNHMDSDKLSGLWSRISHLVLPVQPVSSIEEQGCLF

Compound	composite z-score [1]	composite z-score [2]	composite z-score [3]	composite z-score [4]	composite z-score [5]	composite z-score [6]	composite z-score [7]	z-score [8]	composite z-score [9]	composite z-score [10]	composite z-score [11]	z-score [12]	z-score [13]	z-score [14]	composite z-score [15]	z-score [16]	composite z-score [17]	composite z-score [18]	composite z-score [19]	composite z-score [20]
CC(C)Cc1ccc(CN2CC[C@@H](NS(=O)(=O)c3ccccc3)C2)cc1	-0.402	1.96	-0.192	-0.188	-1.43	-0.163	-0.0314	-0.803 (inactive)	-0.459	-0.132	1.01	-14.6 (active)	-20.9 (active)	-3.57 (inactive)	0.846	-19.6 (active)	-0.296	0.864	0.12	-0.154
C=CCC(OC(C)=O)[C@@H]1[C@@H](N(Cc2cccc3ccccc23)C(=O)c2ccc(C)cc2)c2cc(OCCCO)ccc2N1C(=O)Cc1ccc(OC)cc1 (stereo not given in full)	-0.186	0.307	-0.117	0.29	0.0151	0.0635	-0.391	-1.71 (inactive)	0.146	-0.0994	0.479	-3.36 (inactive)	0.365 (inactive)	-1.4 (inactive)	-0.204	0.761 (inactive)	-0.128	0.146	-0.139	-0.0828
COc1cccc(C(=O)O[C@H]2CC[C@]3(C)C4=C(CCC3C2(C)C)[C@]2(C)CC[C@H]([C@H](C)CCCC(C)C)[C@@]2(C)CC4)c1 (stereo not given in full)	-0.526	0.0024	-0.0425	0.366	-0.87	0.103	0.181	-1.06 (inactive)	0.169	0.0722	-0.0398	-1.73 (inactive)	-1.08 (inactive)	-0.166 (inactive)	0.385	2.43 (inactive)	-0.082	0.383	0.618	-0.0158
CC1CC/C=C\[C@H]2OC34C=CCN(Cc5ccccc5)C(=O)[C@H]3N(CCCCCO)C(=O)[C@@H]4C2C(=O)O1 (stereo not given in full)	0.158	-0.467	-0.149	0.155	-0.864	-0.68	1.5	0.367 (inactive)	-0.677	-0.312	-0.822	0.0898 (inactive)	0.0077 (inactive)	-0.506 (inactive)	-0.259	-0.964 (inactive)	-0.166	-1.07	-0.629	-0.206
COC(=O)c1ccc(C(O)C2C=CC3C(=O)N(c4ccccc4)C(=O)C3N2Nc2ccc(C#N)cc2)o1 (stereo not given)	0.042	0.465	0.0394	0.865	1.33	0.665	1.34	0.447 (inactive)	0.478	-0.199	0.431	-0.0337 (inactive)	0.328 (inactive)	0.989 (inactive)	3.19	-1.07 (inactive)	-0.0478	0.284	0.927	-0.0446
C=C(CCCC)/C(=C/C[C@H](OC(C)=O)c1ccc(CO)o1)c1cnc2ccccc2c1	-0.472	0.773	-0.0749	1.14	1.1	0.963	1.26	0.13 (inactive)	0.13	0.0505	1.43	-0.237 (inactive)	-0.923 (inactive)	1.37 (inactive)	1.46	0.111 (inactive)	-0.0998	1.12	1.07	0.0324
CC(C)(C)N1CC=CC23O[C@@H]4/C=C\CCCOC(=O)C4[C@H]2C(=O)N(CCO)[C@@H]3C1=O (stereo not given in full)	0.29	-1.05	-0.045	0.588	-0.931	0.208	0.938	0.911 (inactive)	-0.681	-0.236	-0.344	0.478 (inactive)	0.224 (inactive)	-0.1 (inactive)	1.94	1.54 (inactive)	-0.241	-0.551	-0.871	-0.272
CC(C)C[C@@H]1NC(=O)[C@H]2C[C@@H](C(=O)NCCCCCNC(=O)CS)[C@@H](c3cccc(OCCO)c3)N2C1=O	-0.197	0.235	-0.0474	0.387	1.25	1.03	1.31	0.209 (inactive)	0.707	-0.173	1.53	-0.454 (inactive)	-0.267 (inactive)	0.0073 (inactive)	3.06	-0.187 (inactive)	0.106	1.98	1.07	0.111
CC(C)N1C(=O)c2ccccc2[C@@H](C(=O)NCCCN(C)C)[C@@H]1c1ccc(CO)cc1	0.878	-0.194	-0.0502	-0.086	0.102	1.78	1.11	0.0159 (inactive)	0.908	0.0066	-0.468	-0.545 (inactive)	-0.672 (inactive)	-0.181 (inactive)	1.3	-1.04 (inactive)	0.196	-0.879	-0.807	-0.0435
CCOc1cc(C(O)C2C=CC3C(=O)N(c4ccccc4)C(=O)C3N2Nc2ccc([N+](=O)[O-])cc2)ccc1O (stereo not given)	-0.549	0.23	0.0139	0.516	0.796	0.946	0.943	-0.374 (inactive)	0.311	-0.271	1.07	-0.441 (inactive)	0.442 (inactive)	-0.364 (inactive)	3.37	-0.961 (inactive)	-0.0534	0.0883	0.782	-0.067
